Results filed as inconclusive are left out. A structure can be active in one record and inactive in another. Active and inactive are the calls of the source. How the source made its calls: active means hit-call score of the fitted dose curve at least 0.9, where 1 is the maximum; inconclusive means response in the unintended direction; inactive means score below 0.9.
Assay: ATG_XTT_Cytotoxicity: Cytotoxicity Assessment in the Attagene TRANS-FACTORIAL HepG2 Assay (AID 2283584);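 on AC50: cells exposed to compound for 24 h before reading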
Procedure: ATG_XTT_Cytotoxicity is a cell-based, single-readout assay that uses HepG2, a human liver cell line, with measurements taken at 24 hours after chemical dosing in a 24-well plate.ATG_XTT_Cytotoxicity is one of one assay component(s) measured or calculated from the ATG_XTT_Cytotoxicity assay. It is designed to make measurements of cell number, a form of viability reporter, as detected with […] signals by XTT cytotoxicity assay technology.Data from the assay component ATG_XTT_Cytotoxicity was analyzed into 1 assay endpoint. This assay endpoint, ATG_XTT_Cytotoxicity, was analyzed in the positive analysis fitting direction relative to DMSO as the negative control and baseline of activity. Using a type of viability reporter, loss-of-signal activity can be used to understand changes in the viability. Furthermore, this assay endpoint can be referred to as a primary readout, because the performed assay has only produced 1 assay endpoint. To generalize the intended target to other relatable targets, this assay endpoint is annotated to the cell cycle intended target family, where the subfamily is cytotoxicity.
Human liver HepG2 cells are transiently transfected with multiple reporter transcription units (MRTUs) in 6-well plates using FuGene 6 reagent (Roche; 3 ml FuGene/1 mg DNA). The MRTU constructs are regulated by a cis-regulating element (promoter). […] A major difference between the CIS and TRANS system is that in CIS activities of endogenous TFs are measured, whereas the TRANS assay evaluates changes in activities of exogenous, chimeric NR-Gal4 proteins. […] At the end of 24 hour incubation, total RNA was isolated using TriZol reagent (Invitrogen). The isolated RNA is then reverse-transcribed using oligo(dT) primer and Mo-MLV reverse transcriptase (Invitrogen) with DNAse I (Ambion) treatment for 30 min. The one-tenth of the produced cDNA was amplified by PCR using Taq DNA polymerase (Invitrogen) and two reporter sequence-specific primers. The PCR products were fluorescently labeled by primer extension with 6-arboxyfluorescein (6-FAM) 5'-labeled reporter sequence-specific primer (2 min at 95 C, 20 s at 68 C and 10 min at 72 C) and these products were digested with 5U of HpaI (New England Biolabs) for 2h at 37 C. The fragments were purified using Qiaquick PCR columns (Qiagen), analyzed on an ABI 3130xL genetic analyzer (Applied Biosystems) with peak positions identified by using a set of X-rhodamine (ROX)-labeled MapMarker1000 molecular weight standards (BioVentures). The raw capillary electrophoresis data was processed using Attagraph software (Attagene).

Row | Compound | outcome | AC50
1 | Nc1ccc(Cl)cc1N | inactive | 
2 | c1ccc2c(c1)-c1cccc3cccc-2c13 | inactive | 
3 | c1ccc(NNc2ccccc2)cc1 | inactive | 
4 | CCCCCOC(=O)c1ccccc1C(=O)OCCCCC | inactive | 
5 | Oc1ccc2ccc3cccc4ccc1c2c34 | inactive | 
6 | CCC[CH2][Sn]([Cl])([CH2]CCC)[CH2]CCC | inactive | 1.8 µM (active)
7 | Clc1ccccc1Cl | inactive | 
8 | COC(=O)c1ccccc1N | inactive | 
9 | O=C(O)C1C2CCC(O2)C1C(=O)O (stereo not given) | inactive | 
10 | N#CC(Br)(Br)C(N)=O | inactive | 
11 | [O-][Cl+]O | inactive | 
12 | COC(=O)Nc1nc2ccccc2[nH]1 | inactive | 
13 | OCCOCCO | inactive | 
14 | CC(C)N(Cc1ccccc1)C(=O)C(C)(C)C | inactive | 
15 | CCC(C)c1ccc(O)cc1 (stereo not given) | inactive | 
16 | ClC1=C(Cl)C2(Cl)C3C(Cl)C=CC3C1(Cl)C2(Cl)Cl (stereo not given) | inactive | 
17 | Cc1cc(N=Nc2ccccc2C)ccc1N | inactive | 
18 | ClC1=C(Cl)[C@]2(Cl)[C@H]3[C@H]([C@@H]4C=C[C@H]3C4)[C@@]1(Cl)C2(Cl)Cl | inactive | 
19 | OCCCBr | inactive | 
20 | C[N+](C)(C)CC1CO1 (stereo not given) | inactive | 

Row | Compound | outcome | AC50
21 | O=[N+]([O-])C(Br)(CO)CO | inactive | 
22 | C1=Cc2cccc3cccc1c23 | inactive | 
23 | CN(C)c1ccccc1 | inactive | 
24 | CCCCC(CC)COC(=O)c1ccc(C(=O)OCC(CC)CCCC)c(C(=O)OCC(CC)CCCC)c1 (stereo not given) | inactive | 
25 | CC(C)COC(=O)c1ccccc1C(=O)OCC(C)C | inactive | 
26 | CCN(CC)CCO | inactive | 
27 | CCN(CC)N=O | inactive | 
28 | CN(C)C(=O)Nc1ccc(Cl)cc1 | inactive | 
29 | CC(C)(C)C(O)(CCc1ccc(Cl)cc1)Cn1cncn1 (stereo not given) | inactive | 
30 | COc1cc(C=O)cc2c1[C@H](COC(N)=O)[C@]1(OC(C)=O)ON2C[C@H]2[C@@H]1N2C(C)=O | inactive | 
31 | CCCSC(=O)N(CCC)CCC | inactive | 
32 | CS(=O)(=O)NC(=O)c1cc(Oc2ccc(C(F)(F)F)cc2Cl)ccc1[N+](=O)[O-] | inactive | 
33 | CC(C)(C)OOC(=O)c1ccccc1 | inactive | 
34 | CC(C)(C)OOC(C)(C)CCC(C)(C)OOC(C)(C)C | inactive | 
35 | CN(C)c1ccc(C(=O)c2ccc(N(C)C)cc2)cc1 | inactive | 
36 | Cc1ccc([N+](=O)[O-])cc1 | inactive | 
37 | CO[C@@H]1[C@H](OC(=O)NC(=O)CCl)CC[C@]2(CO2)[C@H]1[C@@]1(C)O[C@@H]1CC=C(C)C | inactive | 
38 | O=C1CCCO1 | inactive | 
39 | [Cl-].[Cl-].[Hg+2] | inactive | 

From PubChem BioAssay (EPA / NIEHS)
